Screening data (PubChem)
Most compounds without a hit are left out; they make up all but 19% or so of the library.
SW480 rereplic: DNA re-replication induction in SW480 cells | SW480 DNA re-replication, Hoechst DNA content imaging, 48 h | Potency, µM (highest dose often 46.1 µM), inactives show top-dose re-replication activation, actives largely listed as activators | 1.8% of 340,000 active; further: potency means the concentration at half of the fitted maximal effect; % of control where 0% means no effect; nearly all actives have a fitted effect of over 55% in size
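Image-based DNA-content assay: after two days of treatment, nuclei were labelled with the DNA dye Hoechst and imaged, and hits were compounds raising the count of nuclei showing high fluorescence intensity.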
TDP1 cell noCPT: qHTS for Inhibitors of human tyrosyl-DNA phosphodiesterase 1 (TDP1): qHTS in cells in absence of CPT; DT40 Tdp1-/- hTDP1 cells, no CPT, ATP luminescence, 48 h; 15% of 420,000 active; Potency, µM (doses to about 46.2 µM), without a hit: at the top dose activity change, negative = growth inhibition, hits mostly inhibitors; further: potency means the concentration at half of the fitted maximal effect; on the % scale 0 is the no-effect control and ±100 the full control effect; nearly all actives have a fitted effect of over 55% in size
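Seeded 400 DT40-hTDP1 cells/well (vehicle DMSO, no 20 nM CPT); pinned compounds; ≥48 hr at 37 °C; CellTiter-Glo luminescence as viability measure.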
MCF10A rereplic: DNA re-replication induction in MCF 10a cells. MCF 10A DNA re-replication, Hoechst nuclear intensity, 48 h. Potency, µM (doses to about 46.1 µM), without a hit: at the top dose activity, positive = re-replication, usual class: activators. 2.9% of 350,000 active. AID 624296; further: potency means the concentration at half of the fitted maximal effect; % of control where 0% means no effect; nearly all actives have a fitted effect of over 50% in size
TDP1 cell CPT: growth inhibition of DT40 Tdp1-/-;hTDP1 cells with camptothecin (screen for TDP1 inhibitors); chicken DT40 Tdp1-/-;hTDP1 cells + 20 nM CPT, ATP luminescence, 48 h; Potency, µM (highest dose often 46.2 µM), for the others: at the highest dose activity change, negative = growth inhibition, actives largely listed as inhibitors; 12% of 420,000 active; AID 686979; further: potency means the concentration at half of the fitted maximal effect; on the % scale 0 is the no-effect control and ±100 the full control effect; nearly all actives have a fitted effect of over 55% in size
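Chicken DT40 Tdp1-/- cells complemented with human TDP1, 400 cells/well, exposed to compounds plus 20 nM camptothecin for at least 48 h at 37 C; viability read as ATP content by CellTiter-Glo luminescence.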
IL-1B inflam inh: inhibitors of inflammasome signaling (IL-1 beta secretion); AID 743279; THP-1 LPS/ATP IL-1B secretion, AlphaLISA, 16 h; hits give low values; activity change, % at 57.5 µM; 4.7% of 360,000 active; in the data active means activity change below about -50%; inconclusive means mostly about -30% to -49%; further: on the % scale 0 is the no-effect control and ±100 the full control effect
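Secreted IL-1B measured by AlphaLISA bead assay after 16 h compound exposure of THP-1 cells; compounds (final up to 57.5 uM) added 1 h before LPS (250 ng/mL) and ATP (1.25 mM) stimulation; lower signal means less secretion.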
BCR signal inh: chronic active BCR signaling inhibition; 0.05% of 340,000 active; AID 493014; ABC-DLBCL IkBa-CBG/CBR reporter, luminescence ratio, 4 h; Potency, µM (doses to about 46.1 µM), for the others: at the top dose activity change, negative = inhibition, usual class: inhibitors; active means well fitted inhibition curve with a large enough effect in the signal ratio, with a control signal flat, not every such curve was filed as active; inconclusive means small, poorly fitted or top-dose-only effect, or effect the other way, or a change in a side signal; the % refers to the signal ratio;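 further: potency means the concentration at half of the fitted maximal effect; plate controls were basal doxycycline-induced cells for no effect and cells given 10 µM MG132 for full effect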
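TMD8 ABC-DLBCL cells carrying doxycycline-inducible green luciferase fused to IkappaBalpha plus unfused red luciferase were exposed to compounds (up to 46 uM) for 4 hrs at 37C. Activity came from the overlap-corrected green/red luminescence ratio.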
The depositor's hits bear a star; ? = inconclusive; . = no result shown; [ ] = another dose, or the depositor's remark. Unless noted, the call rests on the fitted dose curve; in most records, active means well fitted curve in the direction sought with a large enough effect; inconclusive means small, poorly fitted or top-dose-only effect, or another doubt; inactive means no such curve, though single readings can be large; an effect the other way counts as inactive or inconclusive.

SMILES | SW480 rereplic | TDP1 cell noCPT | MCF10A rereplic | TDP1 cell CPT | IL-1B inflam inh | BCR signal inh
COc1ccc(NC(=O)C2CCN(S(=O)(=O)c3ccc(OC)c(OC)c3)CC2)cc1 | -4% | -18% | -3% | 1% | 22 | -8%
CCOc1ccccc1NC(=O)C1CCCCN1S(=O)(=O)c1ccc(F)cc1 (centres undefined) | 2% | 21µM* | ? | -28% | 33 | ?
O[C@@H]1CN(Cc2cccs2)[C@@H](c2ccc(Cl)cc2)C[C@H]1n1cc(C2CC2)nn1 | . | ? | . | ? | -6 | .
CCOc1ccc(NC(=O)c2oc3ccccc3c2NC(=O)C2CCCCC2)cc1 | . | ? | . | -16% | . | .
N#CCC(C(=O)c1cccnc1)c1ccccc1 (centres undefined) | . | -2% | . | -9% | 2 | .
CCCc1cc(N2CCN(c3cc(Cl)ccc3C)CC2)n2cnnc2n1 | . | 5.2µM* | . | 13µM* | . | .
COc1cc(-c2cc3nc(NCCc4ccncc4)ccn3n2)cc(OC)c1OC | . | 18µM* | . | 18µM* | -58* | .
COc1ccc(S(=O)(=O)NCc2ccc(C(=O)N3CCN(Cc4ccccc4)CC3)cc2)cc1 | -17% | -25% | 16% | ? | -26 | 0%
CCC[n+]1c2ccccc2cc2ccccc21 | 12µM* | 2.6µM* | 13µM* | 2.9µM* | -99* | -15%
COCCNS(=O)(=O)c1cc2[nH]c3c(c2cc1C)C(=O)CC(C)(C)C3 | -2% | ? | 16% | -1% | -9 | ?
Cc1ccc(NC(=O)c2ccc(CNS(=O)(=O)c3ccc4c(c3)C(C)(C)C(=O)N4C)cc2)cc1F | . | 15µM* | . | 16µM* | . | .
CCN1C(=O)/C(=C2/Sc3ccccc3N2CC)S/C1=N\c1ncn[nH]1 | 24% | 23µM* | ? | ? | -55* | ?
CN(C(=O)COC(=O)c1nc(Cl)ccc1Cl)c1ccccc1 | -5% | -7% | -7% | 1% | -2 | 1%
O=C(NC1CC1)c1sc2ccccc2c1Cl | -8% | -22% | 2% | -7% | ? | -2%
CC1(C(=O)NNC(=O)c2ccc([N+](=O)[O-])cc2)CC1(Br)Br (centres undefined) | 8% | ? | 13% | -11% | 23 | 0%
COc1ccc(OC)c(NC(=O)c2nnn(Cc3ccc(Br)cc3F)c2N)c1 | 0% | 18µM* | 0% | 8.2µM* | -26 | ?
Cn1c(=O)c(=O)n(C)c2cc(S(=O)(=O)N3CCCC3C(=O)Nc3ccc(F)cc3)ccc21 (centres undefined) | 14% | -7% | 5% | 12% | 0 | 14%
CC1CCc2c(sc3nnn(CC(=O)Nc4ccccc4Cl)c(=O)c23)C1 (centres undefined) | . | 16µM* | . | ? | . | .
CSCCOC(=O)C1=C(C)NC(=O)NC1c1ccc2c(c1)OCO2 (centres undefined) | 1% | 21% | 2% | 0% | -23 | ?
COc1cccc(NC(=O)C2CCN(S(=O)(=O)c3c(C)noc3C)CC2)c1 | . | -14% | . | 13% | . | .
CN1CC(c2ccccc2)C2(SC(=S)N(Cc3ccco3)C2=O)C12C(=O)Nc1ccccc12 (centres undefined) | ? | 11µM* | 6.5µM* | -94% | -69* | 5%
CC(C)Oc1ccc(C(=O)N(Cc2ccc(N(C)C)cc2)Cc2ccco2)cc1 | . | 13µM* | . | ? | . | .
COc1cccc(-c2nc(NC3CCCC3)c3ccccc3n2)c1O | 1% | 18µM* | ? | ? | 0 | ?
CCOC(=O)c1cnn(-c2ccc(Cl)cc2)c1C1CCN(C(=O)OC(C)(C)C)CC1 | 20% | ? | ? | ? | -13 | ?
